Reference: PubChem BioAssay AID1159580 (chemical genetic matrix, 2015)
About 2,000 (36%) of roughly 5,500 compounds were called active. Inconclusive results (about 18%) are left out. Cut-off read from the data, not from the text of the source: active = normalized growth mostly below about 0.91 (no sharp cut-off); inconclusive = no clear call, values can overlap the other calls; inactive = mostly above about 0.92. The list shows a part of the results.

Assay: chemical genetic growth profiling, strain panel (AID 1159580);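 note: tested at 20 µM; growth read once vehicle control cultures reached saturation at 30 °C; 1 = growth at the plate median or of vehicle wells; lower values mean less growth of the strain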
Details: S. cerevisiae deletion strains, growth OD
[1] = locus YDL101C, strain DUN1, active compounds read low
[2] = locus YHR030C, strain SLT2, active compounds read low
[3] = locus YMR307W, strain GAS1, active compounds read low

Measured: normalized growth

CSc1cc(-c2ccncc2)nc(-c2cccs2)c1
inactive: locus YAR019C, strain CDC15, active compounds read low 0.953 | locus YBL105C, strain PKC1, active compounds read low 0.964 | locus YBR135W, strain CKS1, active compounds read low 0.957 | locus YBR136W, strain MEC1, active compounds read low 0.961 | locus YBR160W, strain CDC28, active compounds read low 0.952 | locus YDL017W, strain CDC7, active compounds read low 0.959 | locus YDL028C, strain MPS1, active compounds read low 0.965 | [1] 0.971 | locus YDL108W, strain KIN28, active compounds read low 0.96 | locus YDL132W, strain cdc53, active compounds read low 0.961 | locus YDL214C, strain PRR2, active compounds read low 0.965 | locus YDR052C, strain DBF4, active compounds read low 0.965 | locus YDR054C, strain cdc34, active compounds read low 0.957 | locus YDR226W, strain ADK1, active compounds read low 0.951 | locus YDR477W, strain SNF1, active compounds read low 0.941 | locus YER123W, strain YCK3, active compounds read low 0.928 | locus YER133W, strain GLC7, active compounds read low 0.927 | locus YFL009W, strain cdc4, active compounds read low 0.975 | locus YFL029C, strain CAK1, active compounds read low 0.952 | locus YFR003C, strain YPI1, active compounds read low 0.96 | locus YFR019W, strain FAB1, active compounds read low 0.965 | locus YFR028C, strain CDC14, active compounds read low 0.952 | locus YGR040W, strain KSS1, active compounds read low 0.928 | locus YGR052W, strain FMP48, active compounds read low 1.05 | locus YGR092W, strain DBF2, active compounds read low 0.89 | [2] 1.03 | locus YHR079C, strain IRE1, active compounds read low 0.953 | locus YHR082C, strain KSP1, active compounds read low 1.02 | locus YHR205W, strain SCH9, active compounds read low 0.997 | locus YIL147C, strain SLN1, active compounds read low 0.962 | locus YJL095W, strain BCK1, active compounds read low 0.982 | locus YJL128C, strain PBS2, active compounds read low 0.963 | locus YJL157C, strain FAR1, active compounds read low 0.938 | locus YJR016C, strain ILV3, active compounds read low 0.985 | locus YJR066W, strain TOR1 (second series), active compounds read low 0.95 | locus YJR066W, strain TOR1, active compounds read low 0.993 | locus YKL048C, strain ELM1, active compounds read low 0.966 | locus YKL067W, strain YNK1, active compounds read low 0.951 | locus YKL101W, strain HSL1, active compounds read low 0.961 | locus YKL193C, strain SDS22, active compounds read low 0.958 | locus YKL203C, strain TOR2, active compounds read low 1 | locus YLR113W, strain HOG1, active compounds read low 0.92 | locus YLR133W, strain CKI1, active compounds read low 0.962 | locus YLR403W, strain SFP1, active compounds read low 1.01 | locus YML070W, strain DAK1, active compounds read low 0.929 | locus YMR001C, strain CDC5, active compounds read low 0.964 | locus YMR205C, strain PFK2 (second series), active compounds read low 0.963 | locus YMR277W, strain FCP1, active compounds read low 0.961 | locus YNL006W, strain LST8, active compounds read low 0.969 | locus YNL020C, strain ARK1, active compounds read low 0.954 | locus YNL161W, strain CBK1, active compounds read low 0.952 | locus YNL183C, strain NPR1, active compounds read low 0.97 | locus YNL207W, strain RIO2, active compounds read low 0.945 | locus YNL222W, strain SSU72, active compounds read low 0.951 | locus YNL307C, strain MCK1 (second series), active compounds read low 0.952 | locus YOL078W, strain AVO1, active compounds read low 0.96 | locus YOL136C, strain PFK27, active compounds read low 0.956 | locus YOR061W, strain CKA2, active compounds read low 0.963 | locus YOR119C, strain RIO1, active compounds read low 0.984 | locus YOR231W, strain MKK1, active compounds read low 0.921 | locus YOR329C, strain SCD5, active compounds read low 0.966 | locus YPL031C, strain PHO85, active compounds read low 0.927 | locus YPL153C, strain RAD53, active compounds read low 0.925 | locus YPL204W, strain HRR25, active compounds read low 0.951 | locus YPL209C, strain IPL1, active compounds read low 0.954 | locus YPL256C, strain CLN2, active compounds read low 0.939 | locus YPR025C, strain CCL1, active compounds read low 0.963 | locus YPR106W, strain ISR1, active compounds read low 0.959 | locus YPR111W, strain DBF20, active compounds read low 0.947 | strain NNK1, active compounds read low 0.965 | strain TSCII, active compounds read low 0.951

CSc1c(C#N)c(-c2cccs2)nn1C
inactive: locus YAL013W, strain DEP1, active compounds read low 0.934 | locus YBR229C, strain ROT2, active compounds read low 0.935 | [1] 0.934 | locus YDR150W, strain NUM1, active compounds read low 0.86 | locus YEL061C, strain CIN8, active compounds read low 0.924 | locus YJL187C, strain SWE1, active compounds read low 1.02 | locus YJR043C, strain POL32, active compounds read low 0.978 | locus YLR039C, strain RIC1, active compounds read low 0.87 | locus YLR085C, strain ARP6, active compounds read low 0.784 | locus YLR262C, strain YPT6, active compounds read low 0.879 | locus YML094W, strain GIM5, active compounds read low 0.911 | locus YMR219W, strain ESC1, active compounds read low 0.945 | locus YMR263W, strain SAP30, active compounds read low 0.949 | [3] 0.983 | locus YNL153C, strain GIM3, active compounds read low 0.959 | locus YPL055C, strain LGE1, active compounds read low 0.917 | locus YPL241C, strain CIN2, active compounds read low 0.886
active: locus YGR078C, strain PAC10, active compounds read low 0.913 | [2] 0.505 | locus YHR087W, strain rtc3, active compounds read low 0.898 | locus YJR075W, strain HOC1, active compounds read low 0.89 | locus YLR058C, strain SHM2 (second series), active compounds read low 0.92 | locus YNL298W, strain CLA4 (second series), active compounds read low 0.804 | locus YNL322C, strain KRE1, active compounds read low 0.931 | locus YNR030W, strain Alg12, active compounds read low 0.859 | locus YPR135W, strain CTF4, active compounds read low 0.509

NCC(CP(=O)(O)O)c1ccc(Cl)cc1 (stereo not drawn)
inactive: locus YAL040C, strain CLN3, active compounds read low 1.04 | locus YCL061C, strain MRC1 (second series), active compounds read low 0.978 | locus YDR363W, strain ESC2, active compounds read low 0.99 | locus YER002W, strain NOP16, active compounds read low 0.991 | locus YGR229C, strain SMI1, active compounds read low 0.963 | [3] 0.995 | locus YNL128W, strain TEP1, active compounds read low 0.987 | locus YNL175C, strain NOP13, active compounds read low 0.986 | locus YNL197C, strain WHI3, active compounds read low 0.998 | locus YNL224C, strain SQS1, active compounds read low 1 | locus YOR083W, strain WHI5 (second series), active compounds read low 0.98
